# Compound activity: PubChem BioAssay, National Center for Advancing Translational Sciences (NCATS)
# KAT2A inh: GCN5L2 (KAT2A) acetyltransferase inhibition | GCN5L2 HAT assay, ThioGlo1 CoA-SH fluorescence | Potency, µM (series often up to 58.9 µM), for the others: at the top dose activity change, negative = inhibition, hits mostly inhibitors | 0.21% of 390,000 active | AID 504327
#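 Enzyme at 20nM final was mixed with library compounds for 15 min at room temperature. Peptide H3(1-25) at 75uM, acetyl-CoA at 70uM and ThioGlo1 at 50uM were then added. Plates were read immediately and after 20 min (Ex340nm/Em540nm).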
# TDP1 inh: TDP1 (human) enzyme inhibition; Q9NUW8; Potency, µM (highest dose often 130 µM), for the others: at the highest dose activity change, negative = inhibition, usual class: inhibitors; recombinant TDP1, AlphaScreen DNA substrate cleavage; 0.28% of 350,000 active; also: nearly all actives have a fitted effect of over 40% in size
#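 Tdp1 1 nM final; 15 min RT w/ cpd; substrate 15 nM, 5 min; beads 10 ug/ml, 10 min; AlphaScreen read. Neg ctrl: no enzyme.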
# VDR inh: vitamin D3 receptor (human) inhibition. P11473. VDR-SRC2-3 peptide fluorescence polarization, 2 h. Potency, µM, without a hit: max response, negative = inhibition, hits mostly inhibitors. 0.93% of 400,000 active
# Target sequence (P11473 whole entry, looked up): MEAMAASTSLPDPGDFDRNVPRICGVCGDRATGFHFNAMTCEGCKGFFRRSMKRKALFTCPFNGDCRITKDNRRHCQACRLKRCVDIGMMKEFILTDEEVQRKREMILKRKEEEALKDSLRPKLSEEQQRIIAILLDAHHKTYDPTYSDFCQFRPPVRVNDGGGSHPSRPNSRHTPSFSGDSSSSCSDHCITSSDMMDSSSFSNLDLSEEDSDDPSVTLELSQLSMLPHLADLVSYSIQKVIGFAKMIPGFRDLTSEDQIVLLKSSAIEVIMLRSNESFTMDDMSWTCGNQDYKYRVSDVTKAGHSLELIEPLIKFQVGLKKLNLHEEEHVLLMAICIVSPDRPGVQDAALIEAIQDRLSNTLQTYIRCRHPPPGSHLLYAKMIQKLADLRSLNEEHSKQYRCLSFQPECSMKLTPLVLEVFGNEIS
#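 Fluorescence polarization assay measuring small-molecule disruption of VDR binding to the coregulator peptide SRC2-3. Compounds were pin-transferred (23 nl) into the reagent mix and incubated 2 h at room temperature before reading.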
# DT40 TDP1 CPT: growth inhibition of DT40 Tdp1-/-;hTDP1 cells with camptothecin (screen for TDP1 inhibitors); chicken DT40 Tdp1-/-;hTDP1 cells + 20 nM CPT, ATP luminescence, 48 h; Potency, µM (series often up to 46.2 µM), for inactives: at the highest dose activity change, negative = growth inhibition, usual class: inhibitors; 12% of 420,000 active; also: nearly all actives have a fitted effect of over 55% in size
#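 Chicken DT40 Tdp1-/- cells stably complemented with human TDP1 were seeded at 400 cells/well in medium containing 20 nM camptothecin, exposed to pin-transferred compounds, and grown at 37 °C for at least 48 hr. Viability was read as ATP luminescence.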
# DT40 TDP1 no CPT: qHTS for Inhibitors of human tyrosyl-DNA phosphodiesterase 1 (TDP1): qHTS in cells in absence of CPT; 15% of 420,000 active; DT40 Tdp1-/- hTDP1 cells, no CPT, ATP luminescence, 48 h; Potency, µM (series often up to 46.2 µM), for inactives: at the highest dose activity change, negative = growth inhibition, usual class: inhibitors; also: nearly all actives have a fitted effect of over 55% in size
#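 Chicken DT40 Tdp1-/- cells stably complemented with human TDP1 were seeded at 400 cells/well with DMSO in place of 20 nM camptothecin. After compound pinning, cells grew at least 48 hr at 37 °C; viability read by CellTiter-Glo luminescence.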
# PLK1 PBD block: inhibitors of human PLK1 polo-box domain binding; Potency, µM, inactives show max response, negative = inhibition, most hits filed as inhibitors; AID 720504; Plk1 PBD binding of FITC phosphopeptide, fluorescence polarization; 2.8% of 360,000 active; P53350; also: series mostly up to about 57 µM; nearly all actives have a fitted effect of over 65% in size
# Numbers without * were called inactive; ? = inconclusive; · = no result given; [ ] = remark or other dose. This is a sample that favours compounds with a hit; in the whole collection about 18% have one here. Calls follow the shape of the dose curve; as a rule, active = well fitted curve in the direction sought with a large enough effect; inconclusive = small, poorly fitted or top-dose-only effect, or another doubt; inactive = no such curve, though single readings can be large; an effect the other way counts as inactive or inconclusive. % is scaled to controls: 0 for no effect and ±100 for the full control effect; potency is read from the fitted curve at half-maximal effect.
SMILES,KAT2A inh,TDP1 inh,VDR inh,DT40 TDP1 CPT,DT40 TDP1 no CPT,PLK1 PBD block
C=CCn1c(SCc2ccc(Cl)cc2)nc2c1c(=O)[nH]c(=O)n2C,2%,4%,-26%,?,21µM*,-14%
O=C(CCCn1c(=O)[nH]c2cc(Cl)ccc2c1=O)NCCCN1CCN(c2ccc(F)cc2)CC1,-3%,8%,-9%,16µM*,21µM*,-2%
O=C1OCCN1C(=O)[C@H]1[C@H](c2ccccc2)C(c2ccccc2)=NN1c1ccccc1,28µM*,-3%[56.1 µM],-16%,?,-19%,0%
Cc1ccc(N(C)S(=O)(=O)c2ccc(-c3cnc(C4CC4)o3)cc2)cc1,-6%,2%,11%,0.029µM*,0.018µM*,-9%
CN1CCN(c2ccc(S(=O)(=O)N3CCCCC3)cc2NC(=O)COc2ccc(F)cc2)CC1,-4%,-5%,-18%,?,?,0%
CC1(C(=O)NCc2ccc(C(F)(F)F)cc2)CCN1Cc1cc2ccccc2o1 (stereo not drawn),·,·,·,21µM*,18µM*,1%
Cc1ccc(CN2CCN(Cc3cn[nH]c3-c3cccc(F)c3)CC2CCO)o1 (stereo not drawn),-8%,3%,6%,-2%,-1%,-5%
COc1ccc(C)cc1NC(=O)CN1C(=O)COc2ccc(S(=O)(=O)N3CCOCC3)cc21,-7%,4%,-7%,-13%,?,-1%
COc1cc(C(=O)Oc2ccccc2/C=N/NC(=O)c2ccc(Cl)cc2Cl)cc(OC)c1OC,-18%,3%,-13%,0.65µM*,0.92µM*,-8%
COc1ccc(/C=c2/sc3n(c2=O)C(c2ccccc2OC)C2=C(N=3)c3ccccc3CC2)cc1O (stereo not drawn),-12%,7%,2%,29µM*,23µM*,-2%
C[C@H]1CN=C(Nc2ccccc2)N1CC1CCC1,-11%,·,1%,-1%,1%,-11%
O=C(NCCNC(=O)c1ccc(-c2cc(Cl)ccc2Cl)o1)c1cnccn1,·,·,·,?,21µM*,-2%
CCCCCCn1c(N2CCN(c3ccccc3)CC2)nc2c1c(=O)n(C)c(=O)n2C,-3%,5%,3%,?,21µM*,-3%
CCC1Sc2ccc(S(=O)(=O)CCC(=O)Nc3ccc(C(=O)OC)cc3)cc2NC1=O (stereo not drawn),-3%,·,?,?,-1%,15µM*
O=C(CCCCn1c(=O)c2ccccc2n(Cc2ccc(F)cc2Cl)c1=O)NCCc1ccc(Cl)cc1,-6%,1%,3%,?,?,·
CC(C)(C)c1csc(NC(=O)CCS(=O)(=O)c2ccc(F)cc2)n1,·,·,·,8.2µM*,8.2µM*,1%
CC(=O)Sc1nc(-c2ccccc2)[nH]c1S(=O)(=O)c1ccc(C)cc1,-16%,7%,?,18µM*,21µM*,3µM*
CCSc1nnc(NC(=O)CSc2nc3c(c(=O)n2CCOC)SC(C)C3)s1 (stereo not drawn),-5%,·,0%,16µM*,23µM*,-15%
Cc1c2cnn(CC(=O)NCCN3CCOCC3)c(=O)c2c(C)n1Cc1ccccc1F,·,·,-5%,-2%,6%,-13%
COc1ccc(NC(=O)c2ccco2)cc1NC(=O)COc1ccccc1Cl,-1%,3%,-3%,6.5µM*,?,·
COc1ccc(-c2sc3ccccc3c2-c2ccc(OCCN(C)C)cc2)cc1,-2%,13%,5%,?,23µM*,-6%
COc1ccc(C(=O)COC(=O)C2CCC(=O)N2)cc1 (stereo not drawn),-7%,1%,7%,8%,-2%,-4%
O=C(COC(=O)c1ccc2[nH]c3c(c2c1)CCCC3)NC1CCS(=O)(=O)C1 (stereo not drawn),-1%,2%,-8%,?,?,-3%
COCC(=O)N1CCC2(CC1)CN(c1ccccc1)C2,2%,·,9%,?,-17%,·
O=C(C[C@H]1C/C=C\CCCCC(=O)OC[C@H]2CCCN2C1=O)N[C@H](CO)Cc1ccccc1,-1%,1%,-25%,?,?,3%
SMILES,KAT2A inh,TDP1 inh,VDR inh,DT40 TDP1 CPT,DT40 TDP1 no CPT,PLK1 PBD block
COc1ccc(CCC(=O)NCC(=O)OCc2ccccc2)cc1,-12%,·,25%,-1%,9%,0%
COc1ccc(-n2c(COc3cccc4ccccc34)nnc2SCC(=O)NCc2ccco2)cc1,-7%,10%,5%,?,?,-3%
CCC(=O)C1=C(c2ccc(OC)c(OC)c2)N(C(=O)CC)n2c(nnc2-c2ccc(C)cc2)S1,2%,0%,6%,-3%,-25%,·
O=C(CNc1ccc2ccccc2c1)N/N=C/c1ccncc1,-1%,·,-5%,-6%,1%,?
C[C@@]12C(=O)N(c3cccc(F)c3)C(=O)N1[C@H](c1ccc(Cl)cc1)[C@@H]1C(=O)N(C3CCCCC3)C(=O)[C@@H]12,-14%,3%,-4%,?,-23%,0%
CCCCCCn1c(=O)n2n(c1=O)[C@@H]1CN(S(=O)(=O)c3ccc(C)cc3)C[C@]1(O)[C@@H](OC(=O)Nc1c(C)noc1C)C2,·,·,·,?,29µM*,-21%
COc1ccccc1C(=O)O/N=C1/CCCc2c1ccc(OC)c2[N+](=O)[O-],17%,-4%,10%,-25%,?,-27%
O=C1CCN(Cc2ccccc2)C=C1c1ccc(Br)cc1,-1%,-2%,-21%,18µM*,23µM*,-10%
COc1ccccc1/C=C/CN1CCN(Cc2ccc(F)cc2)C(CCO)C1 (stereo not drawn),4%,1%,-8%,?,18µM*,-1%
CCOC(=O)C1=CN(Cc2cccc(F)c2)S(=O)(=O)N(CC)C1c1ccc(C(F)(F)F)cc1 (stereo not drawn),-8%,-3%[56.1 µM],-22%,21µM*,23µM*,-15%
COc1cccc(-c2cc(C(=O)NCc3ccccc3)[nH]n2)c1,-1%,1%,7%,-14%,-4%,·
CCCCCn1c(=O)[nH]c2cc(C(=O)N3CCN(C(=O)OCC)CC3)ccc2c1=O,-4%,16%,9%,?,?,-12%
N#Cc1ccccc1Cn1c(=O)n(CCCCC(=O)NCc2ccc3c(c2)OCO3)c(=O)c2ccccc21,-5%,-1%,1%,?,-12%,·
Cc1ccc2nc(N3CCN(S(=O)(=O)c4ccc(C)c(Cl)c4)CC3)c(C#N)cc2c1,0%,1%,-1%,21µM*,21µM*,6%
CCc1ccccc1NC(=O)CN(c1cc(C(F)(F)F)ccc1Cl)S(=O)(=O)c1ccccc1,-9%,·,-10%,?,?,·
Cc1cc(Br)ccc1NC(=O)CN(C)C(=O)CCSc1ccc(F)cc1,-2%,·,-3%,?,?,27µM*
CCOC(=O)C(C(=O)OCC)N(Cc1cc(OC)ccc1OC)C(=O)C1CC(CO[Si](C)(C)C(C)(C)C)=CN1C(=O)OC(C)(C)C (stereo not drawn),·,12%,-11%,·,·,·
O=C(NCCc1ccccc1)C1COc2ccccc2O1 (stereo not drawn),?,·,1%,-8%,-24%,-17%
CCOC(=O)[C@]12CCCC=C1N(Cc1cccc3ccccc13)C(=O)[C@H](CC(=O)N1CCSCC1)C2,·,·,·,?,?,-1%
